PubChem BioAssay AID651821 (The Scripps Research Institute Molecular Screening Center, 2012)
Hit rate of the full screen: of about 370,000 compounds, about 4,700 (1.3%) were called active. The full list was thinned out, with actives kept by preference. A number with no mark means an inactive call.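 Rule for the calls: active = inhibition above the plate cutoff, the mean of all test compounds on that plate plus 3 SD (cut at about 35% in these data); inactive = the rest.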

Test: binders of r(CAG) RNA repeats, primary screen, biochemical, fluorescence (AID 651821);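 note: 0% = DMSO alone and 100% = 100 µM mitoxantrone as full dye displacement; higher means more dye released from RNA so lower well fluorescence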
Settings: r(CAG) RNA repeat, TO-PRO-1 dye displacement fluorescence; at 3 µM; hits give high values

SMILES | inhibition
O=C(NC(Cc1c[nH]c2ccccc12)C(=O)O)/C(=C/c1ccco1)NC(=O)c1ccccc1 (configuration not stated) | 20.3%
COc1ccc(NS(=O)(=O)c2cc(NC(=O)CC(=O)c3ccc([N+](=O)[O-])cc3)ccc2C)cc1 | 42.4% (active)
COC(=O)[C@]12C[C@H](CC(=O)N3CCOCC3)C(=O)N(Cc3ccc(Cl)cc3Cl)C1=C[C@H](COCc1ccccc1)O[C@@H]2C | 4.28%
CC(=O)Nc1ccc(S(=O)(=O)Nc2nc(-c3ccc(C(C)(C)C)cc3)cs2)cc1 | 66.5% (active)
Cc1cc(NS(=O)(=O)c2ccc(NC(=O)c3cccc(OC(F)F)c3)cc2)nc(C)n1 | 4.48%
CCOc1ccccc1C(=O)N1CCC[C@@H]1C(=O)N1CCC[C@H]1C(=O)NCc1ccccc1 | -1.61%
COC(=O)C1CN(CC(C)C)CCS(=O)(=O)N1Cc1ccc(F)cc1 (configuration not stated) | -0.73%
Cc1ccc(N(CCC(=O)O)S(=O)(=O)c2cccc(C(F)(F)F)c2)cc1 | 5.06%
COC(=O)c1cccc(NC(=O)CSc2nc(C)cc(=O)[nH]2)c1 | 6.31%
COC(=O)c1ccc(C(NC(=O)OCc2ccccc2)/C(F)=C/[C@@H](C)C(=O)O)cc1 (some centres not stated) | 7.38%
COCC(=O)N[C@@H]1C[C@@H]2O[C@@H](CO)CC[C@@H]2O[C@@H]1CCc1ccc(-c2ccccc2)cc1 | -0.99%
CCOC(=O)[C@]12CCCC=C1N(Cc1ccc(OC)cc1)C(=O)[C@@H]2CC(=O)N1CCOCC1 | -1.51%
CCOc1cc(/C=C(/C#N)c2ccc(Cl)cc2)cc(Cl)c1OCC(=O)O | 16.7%
CN(Cc1ccccc1)S(=O)(=O)c1nnc(NC(=O)c2ccccc2F)s1 | 54.3% (active)
COc1ccc(Br)cc1/C=N/Nc1ccc(S(=O)(=O)Nc2ccccc2C(=O)O)cc1[N+](=O)[O-] | 70.1% (active)
C=CCNc1nc(N)c(C(=C(C#N)C#N)c2ccccc2)s1 | 35.8% (active)
CCOC(=O)c1c(-c2ccc(C)cc2C)csc1NC(=O)CSc1nnnn1C | 1.95%
CC1(C)OC(=O)C2=C(CC(CCc3ccccc3)OC2c2ccc(Cl)cc2)O1 (configuration not stated) | 3.44%
O=C1/C(=C/c2cccs2)SC(=S)N1C1CCS(=O)(=O)C1 (configuration not stated) | -0.31%
O=C(c1cnn(-c2ccc(Cl)cc2)c1)c1ccccc1O | 2.23%
CCCCOCC1CN(CCCC)S(=O)(=O)c2c(Oc3ccc(F)cc3)cccc2O1 (configuration not stated) | 2.41%
C[C@@H]1CN([C@H](C)CO)S(=O)(=O)c2ccc(C#C[C@@H](C)O)cc2O[C@@H]1CN(C)Cc1ccc(-c2ccccc2)cc1 | 4.36%
